According to PubChem BioAssay AID1671187 (National Center for Advancing Translational Sciences (NCATS), 2021):
The list shows a part of the results. Inconclusive results are not listed. Calls of active or inactive are those of the source. Calls come from the whole dose curve; as a rule, active = well fitted inhibition curve with a large enough effect; inconclusive = small, poorly fitted or top-dose-only effect; inactive = flat fitted curve, though single readings scatter.

The compounds below were run against Alanine aminotransferase 2 (Homo sapiens) (UniProt Q8TD30) (assay: Confirmatory qHTS assay for inhibitors of Glutamate pyruvate transaminase 2 (GPT2)). Conditions: GPT2 enzyme, coupled Amplex Red pyruvate fluorescence.
Chain of Alanine aminotransferase 2 (Homo sapiens) (Q8TD30 whole entry, looked up): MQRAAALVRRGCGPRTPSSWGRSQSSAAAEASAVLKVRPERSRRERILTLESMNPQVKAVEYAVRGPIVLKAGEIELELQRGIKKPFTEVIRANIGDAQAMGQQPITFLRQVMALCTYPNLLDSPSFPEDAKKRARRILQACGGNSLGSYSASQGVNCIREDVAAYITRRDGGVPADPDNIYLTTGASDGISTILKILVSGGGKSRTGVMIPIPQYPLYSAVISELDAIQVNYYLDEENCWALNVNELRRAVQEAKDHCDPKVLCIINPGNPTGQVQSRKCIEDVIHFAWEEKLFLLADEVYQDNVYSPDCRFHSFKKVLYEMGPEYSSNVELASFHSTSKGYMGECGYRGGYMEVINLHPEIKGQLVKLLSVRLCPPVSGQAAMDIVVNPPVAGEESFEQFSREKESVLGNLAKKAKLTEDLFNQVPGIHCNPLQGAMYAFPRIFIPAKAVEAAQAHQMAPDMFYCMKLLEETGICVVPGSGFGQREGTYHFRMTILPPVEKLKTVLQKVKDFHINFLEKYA
Experimental: Assay Provider: Zhenghe John Wang Ph.D. Case Western Reserve University, Cleveland OH Glutamate pyruvate transaminase 2 (GPT2) catalyzes the reversible transamination of glutamate and pyruvate to provide a-ketoglutarate and alanine. We have optimized an assay for GPT2 enzymatic activity that couples pyruvate formation to detection of fluorescence using an established pyruvate oxidase/horseradish peroxidase / Amplex Red system. Screening conditions were 250uM a-KG, 2mM L-alanine, and 0.006 ng/uL GPT2 in 4 uL of solution; 2 uL of Amplex reaction mix (outlined below) were added so that final concentrations of Amplex reagents in 6 uL were 0.2mM ThPP, 0.2U/mL PO, 1 U/mL HRP, and 15 uM Amplex.
NOTE: The volume of GPT2 in the system depended on the activity of it. The activity could be different in every batch. Batch testing the GPT2 activity was done prior to the assay. Full plate assay with automation as the following protocol: 1. Dispense 2ul of GPT2 enzyme (0.012 ng/ul) into columns 3-48, 2ul of GPT2 buffer (ddH2O with 110mM KCl, 10mM NaCl, 2mM MgCl2, 20mM HEPEs, 0.01% tween-20, 0.1% BSA, 5mM DTT ) into columns 1-2 as a positive control. 2. […] Read at Tecan: Excitation filter 560(10) nm, Emission filter 590 (10) nm Reagents preparation: 1. […]

| Structure (SMILES) | Potency |
| --- | --- |
| CNC(=O)c1ccccc1Nc1nc(Nc2ccc(N3CCOCC3)cc2OC)ncc1Cl | 1.72 µM (active) |
| CN1CCOc2c(C(=O)NCCN3CCNC3=O)cc(Nc3cccnc3)cc21 | 4.98 µM (active) |
